Inconclusive results are not listed. Active and inactive are the calls of the source. Unless noted, calls come from the whole dose curve; as a rule, active = well fitted curve in the direction sought with a large enough effect; inconclusive = small, poorly fitted or top-dose-only effect, or another doubt; inactive = no such curve, though single readings can be large; an effect the other way counts as inactive or inconclusive.
Legend:
[1] = qHTS assay for small molecule activators of the nuclear factor-kappa B (NF-kB) signaling pathway (AID 651749; active = well fitted activation curve with a large enough effect in the signal ratio; the % refers to the signal ratio; note: series mostly up to about 77 µM; % of control where 0% means no effect); settings: NF-kB-bla ME-180 cells, beta-lactamase FRET ratio, 16 h; hits give high values
In short: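 NF-kB-bla ME-180 cells, 2,000/well; 23 nL compound or DMSO pinned; 16 hr, 37C/5% CO2; beta-lactamase FRET read-out.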

[2] = target: Tumor necrosis factor (Homo sapiens) (UniProt P01375); assay: qHTS assay to identify small molecules that stimulate Tumor Necrosis Factor-alpha (TNF-alpha) secretion (AID 651757; active = well fitted curve in the direction sought with a large enough effect in the signal ratio; the % refers to the signal ratio; note: 0% is about no effect)
Sequence of Tumor necrosis factor (Homo sapiens) (P01375 whole entry, looked up): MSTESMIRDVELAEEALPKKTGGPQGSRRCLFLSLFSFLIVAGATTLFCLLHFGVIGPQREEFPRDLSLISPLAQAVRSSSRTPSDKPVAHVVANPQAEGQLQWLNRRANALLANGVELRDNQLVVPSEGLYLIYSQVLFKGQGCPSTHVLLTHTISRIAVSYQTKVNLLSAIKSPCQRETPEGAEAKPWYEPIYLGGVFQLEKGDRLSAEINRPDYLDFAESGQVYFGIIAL
In short: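 Using 3000 THP-1 cells per well, compounds and controls were applied for 17 hrs at 37 C. Detection followed with two labeled anti-TNF-alpha antibodies (cryptate donor, XL665 acceptor) for 3 hr at room temperature, measured by TR-FRET.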

[3] = qHTS assay for environmental chemicals that activate the Aryl hydrocarbon Receptor (AhR) signaling pathway (AID 651777); settings: 1A2-DRE human hepatoma cells, luciferase, 24 h; activation: hits give high values; note: % of control where 0% means no effect; nearly all actives have a fitted effect of over 15% in size
In short: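 AhR activation is scored as a rise in luciferase from a stable DRE–CYP1A2 promoter construct in human hepatoma cells. Treatment lasts 24 hr at 37 C; detection uses One-Glo after 30 min at room temperature.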

[4] = target: Peroxisome proliferator-activated receptor alpha (Homo sapiens) (UniProt Q07869); assay: qHTS assay for small molecule agonists of the peroxisome proliferator-activated receptor alpha (PPARalpha) signaling pathway (AID 651778); settings: PathHunter PPARalpha complementation, chemiluminescence, 6 h; max response: hits give high values; note: % of control where 0% means no effect
Sequence of Peroxisome proliferator-activated receptor alpha (Homo sapiens) (Q07869 whole entry, looked up, the tested form may be a part): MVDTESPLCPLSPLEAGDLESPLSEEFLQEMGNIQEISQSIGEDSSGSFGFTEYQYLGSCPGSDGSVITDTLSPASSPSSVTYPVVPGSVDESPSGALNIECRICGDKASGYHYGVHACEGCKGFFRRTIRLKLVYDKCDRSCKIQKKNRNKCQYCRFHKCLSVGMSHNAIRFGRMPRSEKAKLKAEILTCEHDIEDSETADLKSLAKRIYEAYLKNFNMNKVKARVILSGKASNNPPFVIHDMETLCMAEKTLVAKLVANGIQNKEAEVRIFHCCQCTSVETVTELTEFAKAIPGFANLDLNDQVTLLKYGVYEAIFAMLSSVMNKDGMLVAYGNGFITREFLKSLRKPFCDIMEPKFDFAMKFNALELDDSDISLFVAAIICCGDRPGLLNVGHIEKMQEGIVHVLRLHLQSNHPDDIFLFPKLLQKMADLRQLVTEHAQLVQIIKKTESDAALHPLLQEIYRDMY
In short: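 Enzyme-fragment complementation assay in which ligand-bound PPARalpha translocates and forms an active enzyme that generates chemiluminescence. Cells were plated overnight, exposed to compound for 6 hr at 37 C, and then given detection reagent for 60 min at room temperature.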

[5] = qHTS assay for small molecule agonists of the antioxidant response element (ARE) signaling pathway measured by Nrf2-dependant transcriptional activity (AID 720636; active = well fitted curve in the direction sought with a large enough effect in the repeat runs; an effect the other way counts as inactive or inconclusive; note: % of control where 0% means no effect)
In short: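 First, ARE-luc HepG2 cells attached for 6 hr at 37 C in 1% dialyzed FBS medium. Next, compound or DMSO was added and incubated 16 hr. Finally, ONE-Glo reagent was added and luminescence measured after 30 min.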

[6] = qHTS assay for small molecule antagonists of the retinoid-related orphan receptor gamma (ROR-gamma) signaling pathway - cell viability counter screen (AID 720652; active = well fitted curve in the direction sought with a large enough effect in the repeat runs; an effect the other way counts as inactive or inconclusive;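 note: CHO reporter cells with doxycycline-induced ROR-gamma expression; series mostly up to about 92 µM; compound exposure lasted 16 hr before ATP read; % is set by controls: 0 for no effect and ±100 for the full control effect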)
In short: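 ATP-based viability readout in the ROR-gamma reporter CHO cells after 16 hr compound exposure under doxycycline induction.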

[7] = qHTS assay for small molecule agonists of the antioxidant response element (ARE) signaling pathway measured by Nrf2-dependant transcriptional activity - cell viability counter screen (AID 720653; active = well fitted curve in the direction sought with a large enough effect in the repeat runs; an effect the other way counts as inactive or inconclusive; note: % is set by controls: 0 for no effect and ±100 for the full control effect); settings: ARE-bla HepG2 viability, CellTiter-Glo ATP luminescence, 16 h; max response: hits give low values
In short: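 ARE-bla HepG2 cells treated with compounds for 16 h at 37C; this counter screen measures viability as intracellular ATP by CellTiter-Glo luminescence after 30 min at room temperature.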

[8] = qHTS assay for cell viability of HEK293 cells (AID 743288); settings: ATP luminescence (CellTiter-Glo), 18 h; max response: hits give low values; note: % is set by controls: 0 for no effect and ±100 for the full control effect; nearly all actives have a fitted effect of over 50% in size
In short: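 Quantitative high-throughput screen: compounds were pinned onto parental HEK293 cells (2,000 per well) after a minimum 5 h settling at 37 C, incubated 18 h at 37 C, and intracellular ATP measured by luciferase luminescence.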

[9] = qHTS assay for cell viability of the p53RE-bla HCT-116 cell line (AID 743292); note: % is set by controls: 0 for no effect and ±100 for the full control effect; nearly all actives have a fitted effect of over 55% in size
In short: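 Quantitative high-throughput format: compounds in DMSO were pinned onto p53RE-bla HCT-116 cells (4,000/well) and incubated 16 h at 37 C. Total intracellular ATP, read by CellTiter-Glo luminescence, reflects viable cell number.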

[10] = Viability counterscreen for antagonist of constitutive androstane receptor (CAR) against the NCATS DSHEA and TCM libraries (AID 1794837);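 note: compound exposure lasted 24 h before viability reading; 0% is about no effect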
In short: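 Fluorescence from CellTiter-Fluor reports live-cell protease activity in HepG2-CYP2B6-hCAR cells treated for 24 h with substances alongside 48 uM CITCO.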

[11] = Viability counterscreen for agonist of constitutive androstane receptor (CAR) against the NCATS DSHEA and TCM libraries (AID 1794838);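 note: HepG2 cells with CYP2B6 reporter and hCAR plus 0.75 µM PK11195 antagonist; 0% is about no effect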
In short: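 In agonist mode, PK11195 is added at 0.75 uM final to HepG2-CYP2B6-hCAR cells dosed with test substances. Cultures incubate 24 h at 37C before a protease-based fluorogenic viability readout.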

[12] = HepG2 viability counterscreen (readout 2: ATP content) against the NCATS DSHEA and TCM libraries (AID 1794840);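 note: HepG2 cells exposed to substances for about 24 h; 0% is about no effect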
In short: (§1)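 Cytotoxicity was assessed in HepG2 cells plated at 1,000 cells/well and exposed for about 24 hours to a concentration series. Protease activity and ATP content were measured sequentially in each well.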

[13] = HepG2 viability counterscreen (readout 1: protease activity) against the NCATS DSHEA and TCM libraries (AID 1794841);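 note: cells exposed to compounds for about 24 h before the protease read; 0% is about no effect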
In short: as §1

[14] = target: Cytochrome P450 3A4 (Homo sapiens) (UniProt P08684); assay: qHTS for inhibitors of CYP3A4 against the NCATS DSHEA and TCM libraries (AID 1919971);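 note: % is set by controls: 0 for no effect and ±100 for the full control effect; inhibition lowers luminescence from luciferin made by CYP3A4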
Sequence of Cytochrome P450 3A4 (Homo sapiens) (P08684 whole entry, looked up, canonical isoform): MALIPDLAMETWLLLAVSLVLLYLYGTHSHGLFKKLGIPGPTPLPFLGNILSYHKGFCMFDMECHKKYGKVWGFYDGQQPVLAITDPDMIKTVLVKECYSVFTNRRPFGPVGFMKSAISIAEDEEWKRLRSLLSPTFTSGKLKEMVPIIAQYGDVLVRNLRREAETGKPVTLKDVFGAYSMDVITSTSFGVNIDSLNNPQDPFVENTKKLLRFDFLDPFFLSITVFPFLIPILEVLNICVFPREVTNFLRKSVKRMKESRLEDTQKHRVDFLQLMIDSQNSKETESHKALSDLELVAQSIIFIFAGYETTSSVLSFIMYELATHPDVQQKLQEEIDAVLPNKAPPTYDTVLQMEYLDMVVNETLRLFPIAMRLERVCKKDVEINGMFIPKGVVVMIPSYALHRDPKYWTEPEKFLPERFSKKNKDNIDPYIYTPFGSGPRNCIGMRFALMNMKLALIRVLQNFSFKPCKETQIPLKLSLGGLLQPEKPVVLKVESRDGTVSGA
In short: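 Isoform-specific enzyme and substrate levels; enzyme-free wells as background. Reaction: 1x NADPH regenerating system, 30-45 min, room temperature, shielded from light; luminescent detection reagent added, 30 min.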

[15] = target: Cytochrome P450 2D6 (Homo sapiens) (UniProt P10635); assay: qHTS for inhibitors of CYP2D6 against the NCATS DSHEA and TCM libraries (AID 1919972); note: % is set by controls: 0 for no effect and ±100 for the full control effect
Sequence of Cytochrome P450 2D6 (Homo sapiens) (P10635 whole entry, looked up): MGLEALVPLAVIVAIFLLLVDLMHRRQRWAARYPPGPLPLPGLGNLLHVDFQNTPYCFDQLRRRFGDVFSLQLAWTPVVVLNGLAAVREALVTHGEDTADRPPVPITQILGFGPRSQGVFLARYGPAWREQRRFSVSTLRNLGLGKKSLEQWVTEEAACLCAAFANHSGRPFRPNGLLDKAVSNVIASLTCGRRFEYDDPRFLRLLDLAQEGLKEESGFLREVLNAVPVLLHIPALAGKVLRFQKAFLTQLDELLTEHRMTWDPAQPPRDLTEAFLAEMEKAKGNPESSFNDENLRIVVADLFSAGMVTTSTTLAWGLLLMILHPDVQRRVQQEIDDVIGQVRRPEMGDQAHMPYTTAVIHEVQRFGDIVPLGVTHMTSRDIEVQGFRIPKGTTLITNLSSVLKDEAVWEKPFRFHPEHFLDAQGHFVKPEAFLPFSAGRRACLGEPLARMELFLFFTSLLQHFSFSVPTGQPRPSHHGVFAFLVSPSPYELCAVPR
In short: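 qHTS, concentration–response format with most substances from 19.5 nM. CYP2D6 + pro-luciferin substrate, 15 min with compound, then 1x NADPH regen, 30–45 min RT dark. Glo detection 30 min, luminescence. Quinidine control.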

[16] = KB-3-1 P-gp reporter qHTS against the NCATS DSHEA and TCM libraries (AID 1919975); note: 0% is about no effect
In short: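 72 h exposure of KB-3-1 cells (DMEM, 10% FBS) to DSHEA/TCM samples, concentration-response; cell viability measured as CellTiter-Glo luminescence after 30 min at room temperature.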

[17] = target: Cytochrome P450 1A2 (Homo sapiens) (UniProt P05177); assay: qHTS for inhibitors of CYPIA2 against the NCATS DSHEA and TCM libraries (AID 1919976);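 note: light from luciferin formed by CYP1A2 from a pro-luciferin substrate; series mostly up to about 37 µM; % is set by controls: 0 for no effect and ±100 for the full control effect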
Sequence of Cytochrome P450 1A2 (Homo sapiens) (P05177 whole entry, looked up): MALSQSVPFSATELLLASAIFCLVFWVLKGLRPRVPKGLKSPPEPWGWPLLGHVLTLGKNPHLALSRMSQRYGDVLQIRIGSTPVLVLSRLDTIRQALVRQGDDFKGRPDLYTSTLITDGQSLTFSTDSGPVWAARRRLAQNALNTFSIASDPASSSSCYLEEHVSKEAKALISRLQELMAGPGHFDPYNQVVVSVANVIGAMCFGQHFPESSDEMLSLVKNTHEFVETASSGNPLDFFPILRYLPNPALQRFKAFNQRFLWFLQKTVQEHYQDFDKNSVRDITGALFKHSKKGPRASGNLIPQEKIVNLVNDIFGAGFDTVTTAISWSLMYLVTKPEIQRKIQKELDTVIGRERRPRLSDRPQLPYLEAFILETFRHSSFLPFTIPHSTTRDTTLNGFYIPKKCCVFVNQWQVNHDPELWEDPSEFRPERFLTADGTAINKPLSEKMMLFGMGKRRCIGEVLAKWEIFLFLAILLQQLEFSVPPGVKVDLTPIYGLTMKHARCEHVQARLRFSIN
In short: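 Furafylline served as the plate control. Compounds met CYP1A2 and pro-luciferin substrate 15 min before NADPH regeneration solution (1x) was added; after 30-45 min at RT, P450-Glo reagent was added for 30 min and luminescence was measured.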

[18] = qHTS Counterscreen for compound interference against the NCATS DSHEA and TCM libraries (AID 1919978); settings: firefly luciferase detection reagent interference, luminescence; note: % of control where 0% means no effect
In short: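 Read-out is luminescence after 30 min at RT with luciferin detection reagent. Before that, compounds (19.5 nM to 39.8 uM final) sat 15 min at RT with 1 uM D-luciferin or 100 mM potassium phosphate buffer. PTC124 served as intraplate control.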

[19] = Dual reporter qHTS for agonist of Pregnane X Receptor (hPXR) against the NCATS DSHEA and TCM libraries: Fluorescence readout (AID 1920058); note: 0% is about no effect
In short: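 In this qHTS counter-read, reporter-bearing HepG2 cells in charcoal-stripped serum received substances for approximately 24 h before viability was assessed fluorometrically with CellTiter-Fluor.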

[20] = target: Nuclear receptor subfamily 1 group I member 2 (Homo sapiens) (UniProt O75469); assay: Dual reporter qHTS for agonist of Pregnane X Receptor (hPXR) against the NCATS DSHEA and TCM libraries: Luminescence readout (AID 1920059); note: 0% is about no effect
Sequence of Nuclear receptor subfamily 1 group I member 2 (Homo sapiens) (O75469 whole entry, looked up): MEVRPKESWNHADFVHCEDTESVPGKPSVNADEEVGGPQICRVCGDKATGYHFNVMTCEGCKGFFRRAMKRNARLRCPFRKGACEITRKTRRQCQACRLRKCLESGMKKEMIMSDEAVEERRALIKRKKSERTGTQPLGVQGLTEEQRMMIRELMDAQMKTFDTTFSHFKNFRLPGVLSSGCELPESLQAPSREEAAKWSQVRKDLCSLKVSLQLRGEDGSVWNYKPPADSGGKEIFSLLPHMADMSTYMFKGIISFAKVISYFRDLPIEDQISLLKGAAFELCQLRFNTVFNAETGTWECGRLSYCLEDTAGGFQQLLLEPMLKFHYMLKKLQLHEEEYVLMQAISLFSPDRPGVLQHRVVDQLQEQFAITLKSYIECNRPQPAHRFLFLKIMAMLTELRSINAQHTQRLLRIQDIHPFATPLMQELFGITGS
In short: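 hPXR-Luc HepG2 cells, 2000/well in 5% charcoal-stripped FBS medium, attached 5 h, then exposed 24 h at 37C to compounds. Viability by CellTiter-Fluor, then luciferase luminescence with ONE-Glo.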

[21] = target: Nuclear receptor subfamily 1 group I member 2 (Homo sapiens) (UniProt O75469); assay: Dual reporter qHTS for antagonist of Pregnane X Receptor (hPXR) against the NCATS DSHEA and TCM libraries: Luminescence Readout (AID 1920060); note: 0% is about no effect
In short: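 Rifampicin-stimulated (2 uM final) hPXR-luciferase HepG2 cells were treated for 24 h with DSNP/TCM substances. Viability came from CellTiter-Fluor fluorescence, reporter activity from ONE-Glo luminescence.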

[22] = target: Nuclear receptor subfamily 1 group I member 2 (Rattus norvegicus) (UniProt Q9R1A7); assay: qHTS assay for small molecule activators of the rat pregnane X receptor (rPXR) signaling pathway (AID 651751; call rule not given here; note: 0% is about no effect); settings: rPXR reporter cells, luciferase (One-Glo), 24 h
Sequence of Nuclear receptor subfamily 1 group I member 2 (Rattus norvegicus) (Q9R1A7 whole entry, looked up): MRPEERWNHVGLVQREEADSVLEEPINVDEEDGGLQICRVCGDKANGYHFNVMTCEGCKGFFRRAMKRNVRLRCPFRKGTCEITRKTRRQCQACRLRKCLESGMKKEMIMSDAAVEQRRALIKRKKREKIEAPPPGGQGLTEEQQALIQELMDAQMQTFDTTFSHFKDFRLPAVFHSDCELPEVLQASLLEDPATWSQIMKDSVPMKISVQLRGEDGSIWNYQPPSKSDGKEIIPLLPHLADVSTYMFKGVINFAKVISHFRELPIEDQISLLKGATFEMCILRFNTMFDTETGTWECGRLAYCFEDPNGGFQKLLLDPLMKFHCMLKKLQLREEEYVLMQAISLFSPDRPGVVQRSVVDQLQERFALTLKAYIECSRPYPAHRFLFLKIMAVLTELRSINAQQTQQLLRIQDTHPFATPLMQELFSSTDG

[23] = qHTS assay for small molecule activators of the human pregnane X receptor (PXR) signaling pathway (AID 720659; call rule not given here; note: 0% is about no effect)

CC1=C2[C@H](/C=C(\C)C(=O)O)CC[C@@H](C)[C@H]2CC1
inactive: activation [1] -1.71% | outcome [2] | activation [3] 0.0877% | max response [4] 14.9% | Potency [5] | Potency [6] | max response [7] -0.329% | max response [8] 5.67% | Potency [9] | outcome [10] | outcome [11] | outcome [12] | outcome [13] | Potency [14] | Potency [15] | outcome [16] | Potency [17] | max response [18] 1.69% | outcome [19] | Potency [20] | outcome [21] | max response [22] -3.01% | outcome [23]

From PubChem BioAssay (NCATS)
